PostGolgi yeast: phenotypic screen on post-Golgi transport, primary screen. post-Golgi transport phenotypic cell assay. inhibition, % at 10 µM. 98,000 tested, 0.9% active. AID 739, 2007;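 also: yeast cells grown in 1536-well plates; yeast grown about 18 h at 30C before absorbance read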
CYP2C19 inhib: blockers of cytochrome P450 2C19 activity – biochemical, luminescence, ADME assay, primary screen; P33261; CYP2C19 Supersomes, luciferin-H EGE luminescence, 30 min; inhibition, % at 5 µM; 96,000 tested, 21% active; AID 778, 2007;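 active = CYP2C19 inhibition above a set limit at 5 µM in the primary screen, cut at about 50% in these data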;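 also: plate controls were negative control wells for no effect and 2.5 mM tranylcypromine positive control for full effect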
Target sequence (P33261 whole entry, looked up): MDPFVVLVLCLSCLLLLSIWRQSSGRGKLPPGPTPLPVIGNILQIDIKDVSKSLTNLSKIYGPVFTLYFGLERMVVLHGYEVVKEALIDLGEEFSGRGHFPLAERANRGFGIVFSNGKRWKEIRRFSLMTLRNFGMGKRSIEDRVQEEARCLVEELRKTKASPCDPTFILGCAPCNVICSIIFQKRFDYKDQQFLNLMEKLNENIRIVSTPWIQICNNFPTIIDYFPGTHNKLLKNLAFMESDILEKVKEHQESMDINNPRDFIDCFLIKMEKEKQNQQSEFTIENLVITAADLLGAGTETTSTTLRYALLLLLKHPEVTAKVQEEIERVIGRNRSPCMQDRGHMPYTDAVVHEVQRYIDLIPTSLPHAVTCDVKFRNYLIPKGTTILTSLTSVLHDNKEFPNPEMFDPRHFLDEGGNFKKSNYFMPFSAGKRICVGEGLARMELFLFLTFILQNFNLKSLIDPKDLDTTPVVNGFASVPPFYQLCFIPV
CYP2C9 activ: human CYP2C9 activators, primary screen, biochemical, luminescence; Cytochrome P450 2C9 (Homo sapiens), P11712; recombinant CYP2C9, luciferin-H conversion; active compounds read high; factor 1 = untreated enzyme, 0 = blocked; activation factor at 5 µM; 96,000 tested, 1.4% active; AID 1024, 2008;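 active = activation factor of 2 or more for CYP2C9 at a 5 µM dose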;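 also: 0 = sulfaphenazole-blocked wells and 1 = vehicle-only wells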
CYP2C9 inh: blockers of cytochrome P450 2C9 activity – biochemical, luminescence, ADME assay, primary screen. P11712. CYP2C9 Supersomes, luciferin-H conversion. inhibition, % at 5 µM. 96,000 tested, 20% active;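 active = blocking of liver enzyme CYP2C9 beyond about 50% at 5 µM, limit read from the data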
PostGolgi ctrl: growth inhibition of yeast control strain, primary screen, counter-screen for post-Golgi transport modulator project | efflux-deficient yeast background strain, growth absorbance A615, 16 h | 98,000 tested, 5% active | inhibition, % at 10 µM | AID 738, 2007
CYP2C19 activ: human CYP2C19 activators, primary screen, biochemical, luminescence. Cytochrome P450 2C19 (Homo sapiens), P33261. recombinant CYP2C19, luciferin-H EGE luminescence; active compounds read high; 0 = fully inhibited enzyme, 1 = untreated enzyme. activation factor at 5 µM. 96,000 tested, under 10 active. AID 1025, 2008;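 active = activation factor of at least 2 at 5 µM in the primary screen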;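 also: 0 = wells with 2.5 mM tranylcypromine and 1 = vehicle-only wells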
Active calls of the source: *; . = no result given. Hits are enriched below; roughly 32% of the tested compounds scored in any of these assays. Rule as the data show it, unless noted: active = inhibition above about 30%; inactive = the rest.

SMILES	PostGolgi yeast	CYP2C19 inhib	CYP2C9 activ	CYP2C9 inh	PostGolgi ctrl	CYP2C19 activ
Cc1ccc(CN2CCSc3ccc(C(=O)N4CCN(c5ncccn5)CC4)cc32)cc1	2	97*	0.1	93*	64*	0
CCOC(=O)c1c(-c2ccccc2Cl)cn2ccccc12	-3	73*	0.2	78*	22	0.3
O=S(=O)(Nc1ccccc1N1CCCCC1)c1ccc(Cl)s1	10	57*	0.9	12	21	0.4
Cc1cc(=O)oc(C)c1C(=O)N[C@@H]1CCCCNC1=O	17	-12	1.1	-10	-1	1.1
O=C1CC2CS(=O)(=O)CC2N1c1ccc(Oc2ccccc2)cc1 (configuration not stated)	0	16	0.9	5	7	0.8
Cc1nc(CNS(=O)(=O)c2ccc3c(c2)OCCO3)cs1	.	87*	1.2	-23	.	0.1
Cc1ccccc1NC(=S)NN1CCN(C)CC1	-2	-1	0.9	6	6	1
Cc1ccc(CC(=O)N2CCOCC2)cc1	18	30	1.1	-6	9	0.7
Cn1c(SCC(=O)NC2CCCCCC2)nnc1-c1cccs1	3	11	0.8	18	6	0.9
Cc1cc(C(=O)CSc2nnc(-c3ccccc3)n2Cc2ccc3c(c2)OCO3)c(C)n1C	0	13	1.1	-8	-2	0.9
CC(C)C(OC(=O)c1cccs1)C(=O)NCc1cccs1 (configuration not stated)	-1	91*	0.3	66*	-1	0.1
Cc1ccccc1OCCNC(=S)Nc1ccccc1	-26	70*	0.9	9	8	0.3
Cc1ccc(CNC(=O)C2CCCN(S(=O)(=O)c3c(C)n[nH]c3C)C2)cc1 (configuration not stated)	10	71*	0.8	15	17	0.3
CCn1c(-c2cc(-c3cccc(OC)c3)nc3ccccc23)n[nH]c1=S	-16	-11	0.1	91*	10	1.1
c1ccc2c(CCNc3ncnc4nc[nH]c34)c[nH]c2c1	-1	83*	1.4	-41	0	0.2
COc1ccc(-c2nc(C#N)c(NCc3ccccc3Cl)o2)cc1OC	14	12	0.5	47	5	0.9
COc1ccc(CCNC(=O)c2[nH]c(C)c(C(C)=O)c2C)cc1	1	50*	0.3	73*	7	0.5
CCOc1ccc(NC(=O)c2nccnc2CO)cc1	6	30	0.7	32	9	0.7
COc1cccc(S(=O)(=O)N2CCN(c3ccccc3F)CC2)c1	7	74*	0.3	67*	9	0.3
CC1CC(C)CN(C(=O)C2CCCN(S(=O)(=O)c3cccc4nonc34)C2)C1 (configuration not stated)	0	46	0.2	76*	10	0.5
CC1=NC(=O)C(N=Nc2cccc(O)c2)N1c1ccccc1 (configuration not stated)	0	20	0.6	39	-12	0.8
Cc1cc(C(=O)CSc2nnc(-c3ccc(Cl)cc3)n2CC2CCCO2)c(C)n1C (configuration not stated)	-4	14	1.8	-76	3	0.9
COc1cccc(NC(=O)Cn2cnc3sc(C)c(S(=O)(=O)N4CCCCC4)c3c2=O)c1	-8	18	0.3	66*	-13	0.8
Cc1cc(NC(=O)C2CCN(S(=O)(=O)Cc3ccccc3)CC2)ccc1-n1cnnn1	0	.	.	.	20	.
CCOC(=O)c1c(-c2ccccc2)nc2cc(C)ccn12	-9	28	0.9	12	14	0.7
SMILES	PostGolgi yeast	CYP2C19 inhib	CYP2C9 activ	CYP2C9 inh	PostGolgi ctrl	CYP2C19 activ
Cc1ccc(S(=O)(=O)Cn2nnnc2CN2CCOCC2)cc1	3	9	0.8	18	10	0.9
CCN(CC)CC(=O)NCc1cc(-c2ccc(OC)cc2)no1	14	18	0.8	16	9	0.8
Cc1c(NC(C)c2ccccc2O)c(=O)n(-c2ccccc2)n1C (configuration not stated)	13	48	0.9	10	8	0.5
CCOc1ccc(Br)cc1S(=O)(=O)Nc1ccc(N2CCOCC2)cc1	0	64*	0.5	54*	16	0.4
N#CCSc1nc(Nc2ccc3c(c2)OCO3)c2ccccc2n1	-5	19	0.2	80*	28	0.8
CCOC(=O)N1CCC(N2CC34C=CC(O3)C(C(=O)O)C4C2=O)CC1 (configuration not stated)	-1	-4	1.2	-18	-2	1
O=C1c2ccccc2C(=O)N1CCCOc1ccccc1	-6	85*	0.8	20	11	0.2
Cc1ccc(C(=O)Nc2cccnc2)cc1NC(=O)c1ccco1	20	-6	0.5	54*	-4	1.1
COc1cccc(NC(=O)CSc2nnc(-c3cccc(OC(C)C)c3)n2N)c1	3	42	0.2	76*	4	0.6
CCn1c(-c2ccc(F)cc2)cnc1SCC(=O)N1CCCCC1C (configuration not stated)	1	63*	0.6	40	14	0.4
CN1CCN(CCC(=O)N2c3ccccc3Sc3ccc(Cl)cc32)CC1	1	2	1.1	-9	-3	1
O=C(Nc1cccnc1)C1(c2ccc(Cl)cc2)CCCC1	-2	81*	0.7	33	-10	0.2
COc1ccccc1Nc1nc(-c2cccs2)cs1	4	83*	0.3	72*	52*	0.2
Cc1cc(C)c(C#N)c(SCC(=O)N2CCCCC2)n1	-8	54*	1.4	-36	13	0.5
CCOC(=O)N1CCC(=C(C#N)C(=O)Nc2cc(OC)ccc2OC)CC1	2	16	1.1	-6	13	0.8
CCn1c2ccccc2c2cc(NC(=O)c3ccc([N+](=O)[O-])cc3)ccc21	-7	2	1.1	-10	-14	1
O=C(Nn1cnnc1)c1ccc(F)c(S(=O)(=O)N2CCCCC2)c1	18	99*	0.3	72*	-2	0

Compound activity as filed in PubChem.
